Values without a mark were called inactive. Records with an inconclusive call do not appear. The source made the active and inactive calls. Unless noted, calls follow the shape of the dose curve; as a rule, active = well fitted curve in either direction with a large enough effect (not every such curve was filed as active); inconclusive = small, poorly fitted or top-dose-only effect, or another doubt; inactive = flat fitted curve, though single readings scatter.
Assays:
[1] = biological target: Lysosomal acid glucosylceramidase (Homo sapiens) (UniProt P04062); experiment: Glucocerebrosidase-p2 (AID 348; in the data active = potency below about 10 µM; also: potency is read from the fitted curve at half-maximal effect); conditions: purified GBA, blue fluorogenic substrate, 40 min
Chain of Lysosomal acid glucosylceramidase (Homo sapiens) (P04062 whole entry, looked up): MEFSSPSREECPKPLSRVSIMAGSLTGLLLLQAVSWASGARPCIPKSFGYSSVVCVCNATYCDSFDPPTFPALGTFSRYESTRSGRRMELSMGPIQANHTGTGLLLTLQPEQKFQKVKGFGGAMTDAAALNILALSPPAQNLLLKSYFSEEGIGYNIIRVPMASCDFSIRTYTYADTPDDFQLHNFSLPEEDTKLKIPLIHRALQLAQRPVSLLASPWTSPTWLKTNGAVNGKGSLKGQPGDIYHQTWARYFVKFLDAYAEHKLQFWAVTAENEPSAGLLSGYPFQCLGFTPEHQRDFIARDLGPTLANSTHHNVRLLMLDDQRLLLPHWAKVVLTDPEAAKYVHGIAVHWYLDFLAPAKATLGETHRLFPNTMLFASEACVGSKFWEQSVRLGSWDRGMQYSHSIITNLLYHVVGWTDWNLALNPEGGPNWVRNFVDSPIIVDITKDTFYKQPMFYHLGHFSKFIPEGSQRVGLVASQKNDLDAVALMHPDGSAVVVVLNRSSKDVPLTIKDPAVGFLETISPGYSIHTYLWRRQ
Method in brief: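 Compounds titrated from 0.6 nM upwards against 0.2 nM enzyme in pH 5.9 citric acid/KH2PO4, taurocholate, tween-20; blue fluorogenic substrate 80 uM, 40 min room temperature, stopped and read Ex 365/Em 440 for AC50.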

[2] = AP1 Signaling Pathway (AID 357); conditions: ME-180 AP-1-bla reporter, EGF-induced, beta-lactamase ratio, 5 h; at 7.69 µM (top of the series) unless noted;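 also: ME-180 reporter cells stimulated with EGF at its EC50 level; % is scaled to controls: 0 for no effect and ±100 for the full control effect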
Method in brief: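 First, ME-180 AP-1-bla cells were cultured overnight at 37 °C in low-serum Opti-MEM. Next, titrated compounds with EC50 EGF were incubated 5 hours. Finally, CCF4 was added for 2.5 hours and the 460/530 nm ratio recorded.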

[3] = NFAT Signaling Pathway (AID 444); conditions: Jurkat NFAT-bla M1, carbachol, beta-lactamase ratio, 5 h; at 7.69 µM (top of the series) unless noted;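 also: carbachol stimulus at about its EC50 of 1 µM final; % is scaled to controls: 0 for no effect and ±100 for the full control effect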
Method in brief: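 Jurkat cells carrying an NFAT-driven β-lactamase reporter and co-transfected muscarinic M1 receptor were treated with compound plus carbachol (1 uM final, an EC50 level) for 5 h at 37 °C. CCF4 loading followed for 1 h at RT; 460/530 nm ratio gave %activity.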

[4] = Stat Signaling Pathway (AID 446); conditions: ME-180 SIE beta-lactamase reporter, IL-6 stimulated, 5 h; at 7.69 µM (top of the series) unless noted;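 also: ME-180 cervical cancer cells given 40 pM IL-6 alongside compound; SIE-controlled beta-lactamase reporter measured as 460/530 nm FRET emission ratio; % is scaled to controls: 0 for no effect and ±100 for the full control effect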
Method in brief: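 Screening format detects activators and inhibitors alike: ME-180 SIE-bla cells stimulated at 40 pM IL-6 for 5 hrs with compound, then dual-emission beta-lactamase read at 405 nm excitation.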

[5] = biological target: Glucocorticoid receptor (Homo sapiens) (UniProt P04150); experiment: GR-EFC Redistribution (AID 451; calls by dose curve; also: potency is read from the fitted curve at half-maximal effect); conditions: CHO-K1 GR-EFC translocation, beta-gal luminescence, 2 h
Chain of Glucocorticoid receptor (Homo sapiens) (P04150 whole entry, looked up, the tested form may be a part): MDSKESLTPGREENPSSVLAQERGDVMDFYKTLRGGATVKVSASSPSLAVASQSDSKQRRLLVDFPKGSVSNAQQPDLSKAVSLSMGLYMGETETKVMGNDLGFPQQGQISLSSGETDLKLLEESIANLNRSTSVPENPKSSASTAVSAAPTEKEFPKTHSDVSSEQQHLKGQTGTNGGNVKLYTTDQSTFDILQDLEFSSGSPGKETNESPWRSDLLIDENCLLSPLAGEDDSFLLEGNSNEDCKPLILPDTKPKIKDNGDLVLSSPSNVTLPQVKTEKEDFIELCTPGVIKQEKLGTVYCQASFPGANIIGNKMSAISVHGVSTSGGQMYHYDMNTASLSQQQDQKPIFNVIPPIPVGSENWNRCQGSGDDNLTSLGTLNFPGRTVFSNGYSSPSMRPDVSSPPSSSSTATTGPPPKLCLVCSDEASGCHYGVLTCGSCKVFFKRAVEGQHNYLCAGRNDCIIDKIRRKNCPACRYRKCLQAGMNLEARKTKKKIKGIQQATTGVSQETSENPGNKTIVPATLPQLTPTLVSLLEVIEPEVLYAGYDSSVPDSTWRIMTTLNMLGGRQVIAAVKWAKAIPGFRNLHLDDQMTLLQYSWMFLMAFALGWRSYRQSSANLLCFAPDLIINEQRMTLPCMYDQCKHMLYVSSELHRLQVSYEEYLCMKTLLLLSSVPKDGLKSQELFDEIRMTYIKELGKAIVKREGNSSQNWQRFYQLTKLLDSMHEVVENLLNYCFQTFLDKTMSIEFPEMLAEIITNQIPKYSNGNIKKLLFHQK
Method in brief: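 CHO-K1 cells stably expressing nuclear-localized β-gal enzyme acceptor and GR fused C-terminally to the enzyme donor fragment; ligand-driven nuclear translocation restores β-gal by complementation. Compounds titrated up to 46 uM final, 2 h at 37 °C; luminescence read.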

[6] = biological target: Mitogen-activated protein kinase 10 (Mus musculus) (UniProt Q61831); experiment: JNK3 AlphaScreen Assay (AID 530); conditions: JNK3 lysate, c-Jun phosphorylation; series mostly up to 11.4 µM;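 also: kinase came from lysate of stimulated human HepG2 cells; signal reports phosphorylation of biotinylated GST-cJun 1-79 at Ser73 with 10 µM ATP; % is scaled to controls: 0 for no effect and ±100 for the full control effect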
Method in brief: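 Inhibitors reduce antibody binding to phosphorylated biotin-cJun, lowering AlphaScreen luminescence. Lysates from HepG2 cells pre-activated by IL-1beta plus TNF-alpha supplied JNK3; compounds were titrated.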

[7] = biological target: 3',5'-cyclic-AMP phosphodiesterase 4B (Homo sapiens) (UniProt Q07343); experiment: qHTS Assay for Inhibitors of PDE-IV (AID 607; active = well fitted activation curve with a large enough effect in the main read-out, with a control signal flat, not every such curve was filed as active; also: % of control where 0% means no effect); conditions: HEK293 ACTOne CNG channel cells, membrane potential fluorescence; series mostly up to 22.9 µM
Chain of 3',5'-cyclic-AMP phosphodiesterase 4B (Homo sapiens) (Q07343 whole entry, looked up): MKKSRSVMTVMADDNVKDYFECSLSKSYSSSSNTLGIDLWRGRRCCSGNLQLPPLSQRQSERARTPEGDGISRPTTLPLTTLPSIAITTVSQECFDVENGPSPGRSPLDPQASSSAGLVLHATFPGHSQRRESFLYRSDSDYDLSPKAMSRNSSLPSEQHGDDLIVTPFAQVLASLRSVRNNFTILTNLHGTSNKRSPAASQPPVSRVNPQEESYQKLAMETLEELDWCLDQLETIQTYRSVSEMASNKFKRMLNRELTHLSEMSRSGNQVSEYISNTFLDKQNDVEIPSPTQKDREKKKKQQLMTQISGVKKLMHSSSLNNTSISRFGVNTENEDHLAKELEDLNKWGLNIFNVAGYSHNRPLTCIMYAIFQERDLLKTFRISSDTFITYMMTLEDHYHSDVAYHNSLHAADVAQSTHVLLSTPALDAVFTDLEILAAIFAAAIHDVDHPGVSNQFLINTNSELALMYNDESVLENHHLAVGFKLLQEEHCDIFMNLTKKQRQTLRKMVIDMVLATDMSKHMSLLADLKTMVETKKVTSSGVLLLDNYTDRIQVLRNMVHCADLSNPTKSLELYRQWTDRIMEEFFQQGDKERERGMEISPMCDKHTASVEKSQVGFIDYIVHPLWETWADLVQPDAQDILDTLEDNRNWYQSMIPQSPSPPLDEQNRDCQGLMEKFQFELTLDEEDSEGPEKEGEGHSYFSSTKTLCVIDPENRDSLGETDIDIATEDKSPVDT
Method in brief: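 The readout is membrane depolarisation from a cAMP-sensing CNG channel, detected with a potential dye at ex 535/em 590. Cells were HEK293-derived (endogenous PDE-IV) at 1000 cells/well, titrated up to 22.9 uM final.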

[8] = biological target: Glucocorticoid receptor (Homo sapiens) (UniProt P04150); experiment: GR-GFP Redistribution (AID 450;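 active = compounds whose dose series gives a full or clear partial fitted curve of increased nuclear translocation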; also: potency is read from the fitted curve at half-maximal effect); conditions: U2OS GR-GFP nuclear translocation, laser cytometry, 2 h
[9] = biological target: Cytochrome P450 2C19 (Homo sapiens) (UniProt P33261); experiment: qHTS Assay for Inhibitors and Substrates of Cytochrome P450 2C19 (AID 899; active = well fitted curve in the direction sought with a large enough effect; an effect the other way counts as inactive or inconclusive; also: nearly all actives have a fitted effect of over 60% in size; also: potency is read from the fitted curve at half-maximal effect); conditions: recombinant CYP2C19, luciferin-H EGE luminescence; series mostly up to 11.4 µM
Chain of Cytochrome P450 2C19 (Homo sapiens) (P33261 whole entry, looked up): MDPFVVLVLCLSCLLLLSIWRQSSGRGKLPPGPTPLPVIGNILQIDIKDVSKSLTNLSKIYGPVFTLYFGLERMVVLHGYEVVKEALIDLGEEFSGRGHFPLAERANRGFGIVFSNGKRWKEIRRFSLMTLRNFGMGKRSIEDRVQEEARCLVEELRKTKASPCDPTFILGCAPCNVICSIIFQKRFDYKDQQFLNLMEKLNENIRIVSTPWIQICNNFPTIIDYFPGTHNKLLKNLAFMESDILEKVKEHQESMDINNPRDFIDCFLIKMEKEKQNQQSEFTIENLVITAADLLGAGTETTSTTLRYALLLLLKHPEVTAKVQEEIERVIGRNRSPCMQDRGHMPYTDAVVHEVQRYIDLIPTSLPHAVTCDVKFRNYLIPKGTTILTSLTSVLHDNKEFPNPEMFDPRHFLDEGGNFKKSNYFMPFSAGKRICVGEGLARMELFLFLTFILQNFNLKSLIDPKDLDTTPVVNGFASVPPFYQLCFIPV
Method in brief: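 In 50mM KPO4, the reaction held 5nM enzyme and KM-level (10uM) Luciferin-H EGE; it ran 60 min at 37C after NADPH regeneration and a 10 min compound preincubation. Luminescence values were scaled to 57uM ketoconazole as complete inhibition.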

[10] = biological target: Cytochrome P450 2D6 (Homo sapiens) (UniProt P10635); experiment: qHTS Assay for Inhibitors and Substrates of Cytochrome P450 2D6 (AID 891; active = well fitted curve in the direction sought with a large enough effect; an effect the other way counts as inactive or inconclusive; also: nearly all actives have a fitted effect of over 60% in size; also: potency is read from the fitted curve at half-maximal effect); conditions: recombinant CYP2D6, luciferin-ME EGE luminescence; series mostly up to 11.4 µM
Chain of Cytochrome P450 2D6 (Homo sapiens) (P10635 whole entry, looked up): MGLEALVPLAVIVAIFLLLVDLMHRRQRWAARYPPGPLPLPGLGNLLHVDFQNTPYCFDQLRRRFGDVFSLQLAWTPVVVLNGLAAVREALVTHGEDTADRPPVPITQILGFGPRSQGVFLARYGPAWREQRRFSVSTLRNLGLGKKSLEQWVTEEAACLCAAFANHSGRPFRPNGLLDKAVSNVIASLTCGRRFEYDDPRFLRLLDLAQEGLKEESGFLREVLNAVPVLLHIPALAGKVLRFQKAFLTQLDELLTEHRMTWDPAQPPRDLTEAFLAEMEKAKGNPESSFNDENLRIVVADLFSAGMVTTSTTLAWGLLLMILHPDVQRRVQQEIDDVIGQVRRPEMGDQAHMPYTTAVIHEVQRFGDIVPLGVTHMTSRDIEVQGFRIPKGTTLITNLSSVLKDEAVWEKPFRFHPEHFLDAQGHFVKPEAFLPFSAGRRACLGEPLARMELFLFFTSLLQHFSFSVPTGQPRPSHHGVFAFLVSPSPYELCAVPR
Method in brief: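 Human CYP2D6 (5 nM) with 30 uM Luciferin-ME EGE (at Km) in 100 mM KPO4, compound preincubated 10 min, then NADPH regeneration system for 60 min at room temperature. Luciferin read by luminescence; normalized to 1.43 uM quinidine.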

[11] = biological target: Cytochrome P450 3A4 (Homo sapiens) (UniProt P08684); experiment: qHTS Assay for Activators of Cytochrome P450 3A4 (AID 885; active = well fitted curve in the direction sought with a large enough effect; an effect the other way counts as inactive or inconclusive; also: nearly all actives have a fitted effect of over 65% in size); conditions: recombinant CYP3A4, Luciferin-PPXE luminescence, 60 min; series mostly up to 11.4 µM
Chain of Cytochrome P450 3A4 (Homo sapiens) (P08684 whole entry, looked up): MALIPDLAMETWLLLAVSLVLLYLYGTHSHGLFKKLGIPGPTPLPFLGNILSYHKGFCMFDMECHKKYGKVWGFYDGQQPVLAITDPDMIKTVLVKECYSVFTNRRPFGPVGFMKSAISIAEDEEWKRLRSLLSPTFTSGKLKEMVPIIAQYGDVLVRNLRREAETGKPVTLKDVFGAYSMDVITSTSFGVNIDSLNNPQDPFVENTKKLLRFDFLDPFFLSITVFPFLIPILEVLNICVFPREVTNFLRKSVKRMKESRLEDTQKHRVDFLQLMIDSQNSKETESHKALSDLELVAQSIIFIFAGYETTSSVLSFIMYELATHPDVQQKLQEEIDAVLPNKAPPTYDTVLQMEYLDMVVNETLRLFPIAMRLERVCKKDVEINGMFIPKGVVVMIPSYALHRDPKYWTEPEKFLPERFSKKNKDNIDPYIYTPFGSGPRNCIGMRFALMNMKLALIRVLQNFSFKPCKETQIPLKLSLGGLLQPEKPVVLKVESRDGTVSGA
Method in brief: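 Steps: enzyme/substrate mix dispensed; compound added, 10 min RT; NADPH regeneration solution added, 60 min RT; luciferin detection buffer stops reaction; 20 min later luminescence measured.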

[12] = qHTS Assay for Identification of Small Molecule Agonists for Hypoxia Response Element Signaling Pathway (AID 914; active = well fitted activation curve with a large enough effect in the signal ratio, with a control signal flat, not every such curve was filed as active; the % refers to the signal ratio; also: % of control where 0% means no effect); conditions: ME-180 (cervical carcinoma) HRE-bla reporter, beta-lactamase ratio, CoCl2, 17 h; activation: active compounds read high
Method in brief: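 HRE-bla ME-180 cells, overnight plating in Opti-MEM with 0.5% dialyzed FBS; cpd titration + EC50 CoCl2, 17 h, 37 degrees Celsius; CCF4 2.5 h RT; 460/530 nm ratio; AC50.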

[13] = biological target: Cytochrome P450 2C9 (Homo sapiens) (UniProt P11712); experiment: qHTS Assay for Inhibitors and Substrates of Cytochrome P450 2C9 (AID 883; active = well fitted curve in the direction sought with a large enough effect; an effect the other way counts as inactive or inconclusive; also: potency is read from the fitted curve at half-maximal effect; nearly all actives have a fitted effect of over 60% in size); conditions: recombinant CYP2C9, luciferin-H luminescence, 60 min; series mostly up to 11.4 µM
Chain of Cytochrome P450 2C9 (Homo sapiens) (P11712 whole entry, looked up): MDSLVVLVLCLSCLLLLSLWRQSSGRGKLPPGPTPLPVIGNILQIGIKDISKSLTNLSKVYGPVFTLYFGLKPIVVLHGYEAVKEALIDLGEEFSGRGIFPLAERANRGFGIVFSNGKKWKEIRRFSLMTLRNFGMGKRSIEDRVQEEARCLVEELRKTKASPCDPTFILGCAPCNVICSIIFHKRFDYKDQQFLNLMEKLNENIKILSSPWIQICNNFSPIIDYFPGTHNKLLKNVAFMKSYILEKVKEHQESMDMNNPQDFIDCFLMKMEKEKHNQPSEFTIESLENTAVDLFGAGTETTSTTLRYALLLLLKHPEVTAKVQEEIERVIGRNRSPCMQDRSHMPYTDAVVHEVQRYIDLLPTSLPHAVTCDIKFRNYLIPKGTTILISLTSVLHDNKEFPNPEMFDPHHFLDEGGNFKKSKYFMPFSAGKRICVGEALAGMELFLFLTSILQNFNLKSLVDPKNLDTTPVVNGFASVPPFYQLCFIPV
Method in brief: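 CYP2C9 deoxyluciferin hydroxylation, 37C, 60 min with NADPH regeneration; 10nM enzyme, 100uM Luciferin-H (KM). Glo detection reagent stopped reaction; luminescence normalized to sulphaphenazole (57uM) full inhibition.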

## O=C1OC2(c3ccc(O)cc3Oc3cc(O)ccc32)c2c1c(-c1ccccc1)c(-c1ccccc1)c(-c1ccccc1)c2-c1ccccc1
[1]
  Potency: > 11.4 µM
[2]
  activity change, negative = inhibition: -28.2%
[3]
  activity change, negative = inhibition: 5.71%
[4]
  activity, negative = inhibition: -17.7%
[5]
  Potency: > 9.22 µM
[6]
  Potency: inactive
[7]
  Potency: inactive

## CCN(CC)CCN1C(=O)c2cccc3cc(N)cc(c23)C1=O
[1]
  Potency: > 11.4 µM
[2]
  activity change, negative = inhibition: 25.3%
[3]
  activity change, negative = inhibition: -6.74%
[8]
  Potency: > 46 µM
[5]
  Potency: > 9.22 µM
[6]
  Potency: inactive
[7]
  Potency: inactive

## Nc1c(S(=O)(=O)O)cc(S(=O)(=O)O)c2ccc(N=Nc3ccccc3)c(O)c12
[1]
  Potency: > 11.4 µM
[2]
  activity change, negative = inhibition: 1.28%
[3]
  activity change, negative = inhibition: -3.14%
[4]
  activity, negative = inhibition: -2.56%
[5]
  Potency: > 9.22 µM
[6]
  Potency: inactive
[7]
  Potency: inactive

## O=C(CC1(O)CCCCC1)OC1CCCC1
[1]
  Potency: > 11.4 µM
[2]
  activity change, negative = inhibition: 8.55%
[3]
  activity change, negative = inhibition: 16.8%
[4]
  activity, negative = inhibition: 4.14%
[8]
  Potency: > 46 µM
[5]
  Potency: > 9.22 µM
[7]
  Potency: inactive
[9]
  Potency: 1.58 µM (active)

## O[C@H]([C@H](O)[C@@H](O)c1nc2ccccc2[nH]1)[C@@H](O)c1nc2ccccc2[nH]1
[1]
  Potency: > 11.4 µM
[2]
  activity change, negative = inhibition: 6.21%
[3]
  activity change, negative = inhibition: 19.9%
[4]
  activity, negative = inhibition: 6.86%
[5]
  Potency: > 9.22 µM
[6]
  Potency: inactive
[7]
  Potency: inactive

## Cn1c(=O)c2c(ncn2CCSS(=O)(=O)O)n(C)c1=O
[1]
  Potency: > 11.4 µM
[2]
  activity change, negative = inhibition: -0.109%
[3]
  activity change, negative = inhibition: 18.1%
[4]
  activity, negative = inhibition: -2.16%
[5]
  Potency: > 9.22 µM
[6]
  Potency: inactive
[7]
  Potency: inactive

## CN(C)c1ncnc2c1ncn2CCn1cnc2c(N(C)C)ncnc21
[1]
  Potency: > 11.4 µM
[2]
  activity change, negative = inhibition: 7.13%
[3]
  activity change, negative = inhibition: 7.13%
[4]
  activity, negative = inhibition: 11.6%
[5]
  Potency: > 9.22 µM
[6]
  Potency: inactive
[7]
  Potency: inactive
[10]
  Potency: inactive

## CN(C)c1ccc(C(c2ccc(N(C)C)cc2)c2ccc([N+](=O)[O-])cc2)cc1
[1]
  Potency: > 11.4 µM
[2]
  activity change, negative = inhibition: 5.91%
[3]
  activity change, negative = inhibition: -16.6%
[4]
  activity, negative = inhibition: 14.9%
[8]
  Potency: > 46 µM
[5]
  Potency: > 9.22 µM
[7]
  Potency: inactive
[11]
  Potency: inactive

## CN1CCC[C@@H]1c1cccnc1.O=C(O)c1ccccc1O.O=C([OH2+])c1ccccc1O.O=C([OH2+])c1ccccc1O.O=C([OH2+])c1ccccc1O.[Cu]
[1]
  Potency: > 11.4 µM
[2]
  activity change, negative = inhibition: 0.0867%
[3]
  activity change, negative = inhibition: -1.52%
[4]
  activity, negative = inhibition: 12.5%
[6]
  Potency: inactive
[7]
  Potency: inactive

## N#Cc1c(NC(=O)CCC(=O)O)ccc2ccccc12
[1]
  Potency: > 11.4 µM
[2]
  activity change, negative = inhibition: -3.75%
[3]
  activity change, negative = inhibition: 18.9%
[4]
  activity, negative = inhibition: 4.61%
[8]
  Potency: > 46 µM
[5]
  Potency: > 9.22 µM
[7]
  Potency: inactive
[9]
  Potency: inactive

## Cc1cc(C)nc(NC(=O)COc2ccc(Cl)cc2)c1
[1]
  Potency: > 11.4 µM
[2]
  activity change, negative = inhibition: 7.73%
[3]
  activity change, negative = inhibition: -19.2%
[8]
  Potency: > 46 µM
[5]
  Potency: > 9.22 µM
[6]
  Potency: inactive
[7]
  Potency: inactive

## COc1ccc(NCc2c(O)ccc3ccccc23)cc1
[1]
  Potency: > 11.4 µM
[2]
  activity change, negative = inhibition: -6.4%
[4]
  activity, negative = inhibition: -5.4%
[8]
  Potency: > 46 µM
[5]
  Potency: > 9.22 µM
[6]
  Potency: inactive
[7]
  Potency: inactive

## O=C(O)[C@H]1CCCC[C@@H]1c1c2ccc(=O)c(O)c-2oc2c(O)c(O)ccc12
[1]
  Potency: > 11.4 µM
[2]
  activity change, negative = inhibition: -17.7%
[3]
  activity change, negative = inhibition: 0.0388%
[8]
  Potency: > 46 µM
[5]
  Potency: > 9.22 µM
[7]
  Potency: inactive

## O=C(O)c1ccc(N[C@H](c2ccccc2)c2ccc3cccnc3c2O)cc1
[1]
  Potency: > 11.4 µM
[2]
  activity change, negative = inhibition: -0.822%
[4]
  activity, negative = inhibition: -17%
[8]
  Potency: > 46 µM
[5]
  Potency: > 9.22 µM
[6]
  Potency: inactive
[7]
  Potency: inactive

## O=C(CSc1nc2ccccc2s1)c1sc2sc3ccccc3[n+]2c1O
[1]
  Potency: > 11.4 µM
[2]
  activity change, negative = inhibition: -9.47%
[3]
  activity change, negative = inhibition: 6.64%
[8]
  Potency: > 46 µM
[5]
  Potency: > 9.22 µM
[6]
  Potency: inactive
[7]
  Potency: inactive
[12]
  activation: -16.9%

## CN1CCC[C@H](C(=O)OCC(=O)[C@]2(O)CC[C@@H]3[C@H]4CCC5=CC(=O)CC[C@@]5(C)[C@H]4[C@@H](O)C[C@]32C)C1
[1]
  Potency: > 11.4 µM
[2]
  activity change, negative = inhibition: 11%
[4]
  activity, negative = inhibition: -2.61%
[8]
  Potency: 0.135 µM (active)
[5]
  Potency: > 9.22 µM
[6]
  Potency: inactive
[7]
  Potency: inactive

## c1ccc(CSCCc2ccncc2)cc1
[1]
  Potency: > 11.4 µM
[2]
  activity change, negative = inhibition: -1.16%
[3]
  activity change, negative = inhibition: -10.1%
[8]
  Potency: > 46 µM
[5]
  Potency: > 9.22 µM
[6]
  Potency: inactive
[7]
  Potency: inactive
[13]
  Potency: 0.316 µM (active)
[10]
  Potency: 1.26 µM (active)
